Experimental data as given in PubChem BioAssay.
Active and inactive are the calls of the source. Unless noted, the rule behind the calls is not given here.

Tests used:
[1] = compounds binding Alexa647 anti-His antibody – biochemical, small-molecule microarray, 635 nm fluorescence, artefact control for SMM control protein annotation, primary screen (AID 1128); conditions: higher = more signal;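 note: score merges feature fluorescence with signal-to-noise for each printed compound spot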
[2] = tested on: Human papillomavirus type 1a E7 protein (residues 1-88); assay: HPV1a E7 small-molecule binders, primary screen, biochemical, small-molecule microarray, residues 1-88, 635 nm (AID 1129); conditions: small-molecule microarray binding, fluorescence 635 nm; higher = more signal
[3] = molecular target: Focal adhesion kinase 1 (Homo sapiens) (UniProt Q05397); assay: PTK2 protein binding on printed compound slides – biochemical, small-molecule microarray, 635/667 nm fluorescence, BSA, DTT, primary screen (AID 1130); conditions: 635 nm fluorescence, higher = more signal;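 note: composite of spot emission at 667 nm and signal to noise over triplicate slides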
[4] = tested on: Fibrinogen (Alexa647-labelled); assay: Alexa647-fibrinogen binding to printed small molecules – biochemical, small-molecule microarray, 635/667 nm fluorescence, artefact control for SMM control-protein annotation, profiling panel (AID 1131); conditions: fibrinogen-A647 binding fluorescence, higher = more signal;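 note: z-score merges 667 nm fluorescence with per-spot signal-to-noise over triplicate slides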
[5] = molecular target: Follistatin (Homo sapiens) (UniProt P19883); assay: FST protein binding to printed compounds – biochemical, small-molecule microarray, 635/667 nm fluorescence, primary screen (AID 1132); conditions: 635 nm fluorescence, higher = more signal
[6] = molecular target: Fibroblast growth factor 2 (Homo sapiens) (UniProt P09038); assay: basic fibroblast growth factor binding to printed compounds – biochemical, small-molecule microarray, 635/667 nm fluorescence, primary screen (AID 1133); conditions: FGF2, fluorescence 635/667, higher = more signal
[7] = JC-1 mitochondrial potential readout, lung cancer cells – cell-based, A549, JC-1 fluorescence, basal, 24 h, 100 nL, profiling panel (AID 1138); conditions: higher = more signal;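 note: A549 lung adenocarcinoma cells under basal conditions with no added stimulus; test concentration not given here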
[8] = tested on: Lefty1; assay: Lefty1 protein binding to printed compounds – biochemical, small-molecule microarray, 635/667 nm fluorescence, primary screen (AID 1139); conditions: fluorescence 635/667, higher = more signal
[9] = tested on: wheat germ agglutinin (Triticum aestivum), Alexa647-labelled; assay: Alexa647-WGA lectin binding to printed small molecules – biochemical, small-molecule microarray, 635/667 nm fluorescence, artefact control for SMM control-protein annotation, profiling panel (AID 1140); conditions: WGA-A647 binding, 635 nm fluorescence, higher = more signal;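 note: score merges 667 nm feature emission with signal to noise over triplicate slides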
[10] = molecular target: Luciferin 4-monooxygenase (Photinus pyralis) (UniProt P08659); assay: inhibition of purified Photinus pyralis luciferase – biochemical, luminescence, purified enzyme, 2006 set, primary screen (AID 1141); conditions: purified firefly luciferase, SteadyGlo luminescence, 30 min; higher = more signal, called active from +8 up or from −8 down;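 note: cell-free assay with purified firefly luciferase at 100 ng per well in PBS; test concentration not given here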
[11] = tested on: Wnt5a (protein binding on small-molecule microarray); assay: small molecules binding Wnt5a protein – biophysical, small-molecule microarray, 635/667 nm fluorescence, primary screen (AID 1142); conditions: 635 nm fluorescence, higher = more signal;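 note: fluorescence read at 667 nm with signal to noise per printed feature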
[12] = ATP-based viability of Huh7 replicon cells – cell-based, CellTiter-Glo luminescence, basal, 48 h, cytotoxicity control for HCV replication inhibitor project, primary screen (AID 1143); conditions: higher = more signal, called active from +8 up or from −8 down;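 note: Huh7 hepatoma cells carrying a hepatitis C replication reporter with no stimulus; test concentration not given here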
[13] = Pseudomonas biofilm growth suppression – PAO1 strain, BacTiter-Glo luminescence, LB-PBS, primary screen (AID 1144); conditions: P. aeruginosa PAO1 biofilm, 12 h, higher = more signal
[14] = basal CRE-LacZ reporter activity in PC12 – cell-based, unstimulated, primary screen (AID 1145); conditions: no forskolin, luminescence, 4.5 h, higher = more signal, called active from +8 up or from −8 down
[15] = forskolin-driven CRE-LacZ activity in PC12 – cell-based, CRE-LacZ reporter, forskolin-stimulated, primary screen (AID 1146); conditions: luminescence, 4.5 h, higher = more signal, called active from +8 up or from −8 down;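 note: PC12 cells with 6xCRE LacZ reporter stimulated by forskolin 10 µM; beta-galactosidase reporter signal reflecting CREB driven transcription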
[16] = molecular target: Streptavidin (Streptomyces avidinii) (UniProt P22629); assay: compounds binding control protein streptavidin – biophysical, small-molecule microarray, 635/667 nm fluorescence, artefact control for SMM compound annotation, primary screen (AID 1147); conditions: higher = more signal;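 note: signal reflects streptavidin binding to arrayed compounds as a control protein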
[17] = probe aInhba binding on compound microarray – biochemical, small-molecule microarray, 635/667 nm fluorescence, primary screen (AID 1148); conditions: higher = more signal;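 note: score merges 667nm spot fluorescence with signal-to-noise for antibody binding to printed compounds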
[18] = molecular target: Torsin-1A (Homo sapiens) (UniProt O14656); assay: TOR1A wild-type binding on microarray – cell lysate, small-molecule microarray, lysate, 635/667 nm, primary screen (AID 1149); conditions: COS7 hTOR1A-WT lysate, 635 nm fluorescence, higher = more signal
[19] = molecular target: Torsin-1A (Homo sapiens) (UniProt O14656); assay: torsin A mutant lysate binding on microarrays – cell lysate, small-molecule microarray, COS7 lysate, 635/667 nm fluorescence, primary screen (AID 1150); conditions: COS7 hTOR1A mutant lysate, 635 nm fluorescence, higher = more signal;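 note: score pools 667 nm emission and signal to noise measuring lysate protein binding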
[20] = tested on: Sonic hedgehog protein (Shh); assay: Sonic hedgehog microarray binding compounds – biochemical, small-molecule microarray, 635/667 nm fluorescence, primary screen (AID 1151); conditions: 635 nm fluorescence, higher = more signal;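 note: Shh protein binding to compounds spotted on small-molecule microarray slides; score combines spot fluorescence intensity with signal-to-noise across triplicate slides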

Sequence of Torsin-1A (Homo sapiens) (O14656 whole entry, looked up): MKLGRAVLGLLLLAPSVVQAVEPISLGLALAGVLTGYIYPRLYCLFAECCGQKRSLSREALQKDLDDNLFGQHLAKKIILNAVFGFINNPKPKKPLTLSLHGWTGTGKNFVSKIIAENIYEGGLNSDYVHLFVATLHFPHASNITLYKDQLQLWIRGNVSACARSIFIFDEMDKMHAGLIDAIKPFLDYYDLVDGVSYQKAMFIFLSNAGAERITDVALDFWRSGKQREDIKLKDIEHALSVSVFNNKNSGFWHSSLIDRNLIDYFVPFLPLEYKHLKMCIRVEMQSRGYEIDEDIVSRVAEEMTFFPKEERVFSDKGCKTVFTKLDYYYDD
Sequence of Streptavidin (Streptomyces avidinii) (P22629 whole entry, looked up): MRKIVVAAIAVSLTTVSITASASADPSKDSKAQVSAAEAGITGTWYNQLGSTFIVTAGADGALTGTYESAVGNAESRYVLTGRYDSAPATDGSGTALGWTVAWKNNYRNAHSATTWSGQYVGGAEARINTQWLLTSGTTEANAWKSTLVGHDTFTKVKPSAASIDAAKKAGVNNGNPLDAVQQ
Sequence of Luciferin 4-monooxygenase (Photinus pyralis) (P08659 whole entry, looked up): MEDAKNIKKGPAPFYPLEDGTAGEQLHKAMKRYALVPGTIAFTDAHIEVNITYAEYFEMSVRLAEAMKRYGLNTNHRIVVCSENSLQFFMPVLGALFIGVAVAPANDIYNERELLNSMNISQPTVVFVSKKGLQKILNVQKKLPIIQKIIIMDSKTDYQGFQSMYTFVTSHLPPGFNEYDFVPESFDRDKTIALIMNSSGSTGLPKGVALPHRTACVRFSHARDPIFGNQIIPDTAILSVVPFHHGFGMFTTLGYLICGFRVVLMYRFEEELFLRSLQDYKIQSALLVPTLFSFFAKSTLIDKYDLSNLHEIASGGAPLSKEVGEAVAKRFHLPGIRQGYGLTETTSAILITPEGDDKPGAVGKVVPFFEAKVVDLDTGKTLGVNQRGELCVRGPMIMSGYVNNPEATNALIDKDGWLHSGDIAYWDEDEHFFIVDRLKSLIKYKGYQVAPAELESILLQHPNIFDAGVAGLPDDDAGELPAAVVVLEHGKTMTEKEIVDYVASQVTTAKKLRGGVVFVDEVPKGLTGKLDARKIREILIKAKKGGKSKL
Sequence of Follistatin (Homo sapiens) (P19883 whole entry, looked up): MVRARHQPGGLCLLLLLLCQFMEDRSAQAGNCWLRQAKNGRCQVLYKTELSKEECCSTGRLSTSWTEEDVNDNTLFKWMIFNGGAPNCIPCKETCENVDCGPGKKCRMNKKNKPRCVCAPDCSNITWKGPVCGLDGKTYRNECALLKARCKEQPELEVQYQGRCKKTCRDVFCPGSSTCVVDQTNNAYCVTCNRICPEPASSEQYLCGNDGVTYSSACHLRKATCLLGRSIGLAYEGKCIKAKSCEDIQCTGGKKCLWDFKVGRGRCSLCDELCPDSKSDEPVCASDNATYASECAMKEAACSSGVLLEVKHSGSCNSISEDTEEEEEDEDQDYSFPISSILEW
Sequence of Focal adhesion kinase 1 (Homo sapiens) (Q05397 whole entry, looked up): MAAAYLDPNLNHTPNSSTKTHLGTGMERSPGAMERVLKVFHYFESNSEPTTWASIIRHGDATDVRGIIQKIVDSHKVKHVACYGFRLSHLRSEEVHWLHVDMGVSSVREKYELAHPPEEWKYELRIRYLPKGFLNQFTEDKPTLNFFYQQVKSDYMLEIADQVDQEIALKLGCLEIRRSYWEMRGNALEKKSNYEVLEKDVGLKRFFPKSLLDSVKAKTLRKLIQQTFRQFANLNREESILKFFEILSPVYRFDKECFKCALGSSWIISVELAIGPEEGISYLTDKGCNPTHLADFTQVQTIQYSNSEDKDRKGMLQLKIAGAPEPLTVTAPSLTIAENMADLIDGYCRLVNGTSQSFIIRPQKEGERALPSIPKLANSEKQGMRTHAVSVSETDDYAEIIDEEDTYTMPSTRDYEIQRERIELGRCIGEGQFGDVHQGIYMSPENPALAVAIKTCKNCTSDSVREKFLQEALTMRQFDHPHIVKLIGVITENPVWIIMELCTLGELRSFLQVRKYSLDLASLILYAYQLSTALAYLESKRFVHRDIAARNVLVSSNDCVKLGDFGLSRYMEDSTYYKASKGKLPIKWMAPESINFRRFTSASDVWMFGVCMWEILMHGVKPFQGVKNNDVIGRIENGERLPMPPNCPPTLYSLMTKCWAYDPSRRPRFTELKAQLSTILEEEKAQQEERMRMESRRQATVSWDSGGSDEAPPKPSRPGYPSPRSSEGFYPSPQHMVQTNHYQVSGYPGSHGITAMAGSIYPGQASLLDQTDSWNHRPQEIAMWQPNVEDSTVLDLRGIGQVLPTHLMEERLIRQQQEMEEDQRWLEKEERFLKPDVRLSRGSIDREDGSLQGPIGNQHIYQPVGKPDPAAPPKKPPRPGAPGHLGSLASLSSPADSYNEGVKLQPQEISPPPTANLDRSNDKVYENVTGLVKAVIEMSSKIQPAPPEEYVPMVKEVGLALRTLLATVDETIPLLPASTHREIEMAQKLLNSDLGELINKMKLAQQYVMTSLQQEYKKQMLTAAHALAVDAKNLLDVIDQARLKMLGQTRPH
Sequence of Fibroblast growth factor 2 (Homo sapiens) (P09038 whole entry, looked up): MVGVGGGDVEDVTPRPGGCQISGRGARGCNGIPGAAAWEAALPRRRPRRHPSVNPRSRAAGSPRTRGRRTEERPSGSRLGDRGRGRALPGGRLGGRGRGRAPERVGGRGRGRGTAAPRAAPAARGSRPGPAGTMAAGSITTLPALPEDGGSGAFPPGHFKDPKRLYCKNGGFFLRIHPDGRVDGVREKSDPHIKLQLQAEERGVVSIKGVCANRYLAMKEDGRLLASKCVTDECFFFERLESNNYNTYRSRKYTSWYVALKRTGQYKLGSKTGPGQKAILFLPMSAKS

Q: Which results are given for `CC(C)(C)OC(=O)CC[C@@]1(C(=O)N2CCCCC2)N=C(c2ccc(OCCCO)cc2)O[C@@H]1c1ccccc1CN=[N+]=[N-]`?
A: composite z-score [1]: 3.24; composite z-score [2]: 1.21; composite z-score [3]: 1.26; composite z-score [4]: 1.03; composite z-score [5]: 1.04; composite z-score [6]: 0.0627; z-score [7]: 1.58; composite z-score [8]: 0.0215; composite z-score [9]: 1.35; z-score [10]: -0.931 (inactive); composite z-score [11]: 0.34; z-score [12]: -1.95 (inactive); z-score [13]: 0.37 (inactive); z-score [14]: 0.414 (inactive); z-score [15]: -0.284 (inactive); composite z-score [16]: 1.07; composite z-score [17]: 0.248; composite z-score [18]: 1.1; composite z-score [19]: 1.22; composite z-score [20]: -0.226

Q: Which composite z-score [1] does the source give for `COC(=O)[C@H]1N=C(c2ccc(OCCCO)cc2)O[C@H]1c1ccccc1CN=[N+]=[N-]` here?
A: 0.96

Q: And the composite z-score [2]?
A: -0.189

Q: What about the composite z-score [3] of the same compound?
A: 0.605

Q: And the composite z-score [4]?
A: 0.825

Q: What about the composite z-score [5] of the same compound?
A: 0.107

Q: What about the composite z-score [6] of the same compound?
A: -0.372

Q: And the z-score [7]?
A: 0.758

Q: And the composite z-score [8]?
A: -0.139

Q: And the composite z-score [9]?
A: 0.434

Q: And the z-score [10]?
A: -8.1 (active)

Q: What about the composite z-score [11] of the same compound?
A: -0.0973

Q: And the z-score [12]?
A: -1.45 (inactive)

Q: What about the z-score [13] of the same compound?
A: 0.446 (inactive)

Q: What about the z-score [14] of the same compound?
A: -0.23 (inactive)

Q: And the z-score [15]?
A: -0.785 (inactive)

Q: And the composite z-score [16]?
A: -0.129

Q: And the composite z-score [17]?
A: 0.11

Q: And the composite z-score [18]?
A: -1.66

Q: And the composite z-score [19]?
A: -0.8

Q: And the composite z-score [20]?
A: 0.166

Q: With `CC(C)=CCCC(C)=CC(O)C1C=CC2C(=O)N(c3ccccc3)C(=O)C2N1Nc1ccc([N+](=O)[O-])cc1` (stereo not given) as the compound, how does the composite z-score [1] read?
A: 0.987

Q: What about the composite z-score [2] of the same compound?
A: 1.22

Q: What about the composite z-score [3] of the same compound?
A: 0.954

Q: What about the composite z-score [4] of the same compound?
A: 1.02

Q: What about the composite z-score [5] of the same compound?
A: 1.03

Q: What about the composite z-score [6] of the same compound?
A: -0.151

Q: And the z-score [7]?
A: -0.78

Q: What about the composite z-score [8] of the same compound?
A: 0.253

Q: What about the composite z-score [9] of the same compound?
A: 0.969

Q: And the z-score [10]?
A: 0.453 (inactive)

Q: What about the composite z-score [11] of the same compound?
A: 0.0504

Q: What about the z-score [12] of the same compound?
A: -1.72 (inactive)

Q: What about the z-score [13] of the same compound?
A: -0.322 (inactive)

Q: And the z-score [14]?
A: 0.323 (inactive)

Q: What about the z-score [15] of the same compound?
A: -0.0578 (inactive)

Q: And the composite z-score [16]?
A: 2.06

Q: What about the composite z-score [17] of the same compound?
A: 0.077

Q: And the composite z-score [18]?
A: 0.383

Q: And the composite z-score [19]?
A: 1.12

Q: And the composite z-score [20]?
A: 0.821

Q: Which results are given for `O=C(O)[C@@]1(Cc2ccccc2)COC(c2ccc(OCCCO)cc2)=N1`?
A: composite z-score [1]: -0.951; composite z-score [2]: -0.915; composite z-score [3]: -0.375; composite z-score [4]: -2.33; composite z-score [5]: 0.24; composite z-score [6]: -0.33; z-score [7]: 0.315; composite z-score [8]: -1.18; composite z-score [9]: -0.723; z-score [10]: -3.65 (inactive); composite z-score [11]: 0.0416; z-score [12]: 0.621 (inactive); z-score [13]: 0.498 (inactive); z-score [14]: -0.277 (inactive); z-score [15]: 0.0685 (inactive); composite z-score [16]: -0.345; composite z-score [17]: -0.252; composite z-score [18]: -0.162; composite z-score [19]: 1.52; composite z-score [20]: -0.555

Q: Which results are given for `CN(C)CCCN1C(=O)[C@@]2(Cc3ccccc31)c1ccccc1C(=O)N(Cc1ccccc1)[C@H]2c1ccc(CO)cc1`?
A: composite z-score [1]: -0.201; composite z-score [2]: -0.153; composite z-score [3]: -0.0553; composite z-score [4]: 0.385; composite z-score [5]: 0.375; composite z-score [6]: 0.144; z-score [7]: -0.548; composite z-score [8]: 0.122; composite z-score [9]: 0.111; z-score [10]: 1.09 (inactive); composite z-score [11]: -0.173; z-score [12]: -5.06 (inactive); z-score [13]: -1.74 (inactive); z-score [14]: -0.491 (inactive); z-score [15]: -0.665 (inactive); composite z-score [16]: -0.394; composite z-score [17]: -0.128; composite z-score [18]: -0.158; composite z-score [19]: -0.105; composite z-score [20]: 0.463
